PubChem BioAssay (NCI)
Compounds without any hit were thinned out: in the full panel of roughly 79,000, 15% have a hit. Activity calls are given as the source filed them. Cut-off read from the data, not from the text of the source: active = growth inhibition above about 70%; inactive = the rest. Where a SMILES comes first, the peptide text is derived from it. Bridges are numbered along the chain shown (N, C = ends). The star is where a group is joined. Cbz = O=C(OCc1ccccc1)*; OBn = c1ccc(CO*)cc1

Assay: NCI Yeast Anticancer Drug Screen. Data for the bub3 strain (AID 167)
Settings: S. cerevisiae bub3 mutant strain, at 50.0 µM, active compounds read high
In short: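 Compounds were applied to a genetically altered yeast strain carrying a cell-cycle control defect. Growth inhibition was scored against vehicle-treated controls.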

| SMILES | growth inhibition |
| --- | --- |
| CSC(=Nc1nnc(-c2ccc([N+](=O)[O-])cc2)s1)SC | -5.5% (inactive) |
| BrCCCOc1ccccc1Br | 4.2% (inactive) |
| Clc1cccc(NNc2cccc(Cl)c2)c1 | 7.25% (inactive) |
| CCCCCCCCCCCCCCCC(=O)OCC(=O)O | 15.2% (inactive) |
| O=C1CSC(=O)N1 | -38% (inactive) |
| CC(C)OC(=O)Nc1ccc(F)c(F)c1 | 6.85% (inactive) |
| CC(C)CN1CC(C)C(=O)NC1=O (stereo not given) | 1% (inactive) |
| COc1ccc2cc(C(=O)CCC(=O)O)ccc2c1 | -38.5% (inactive) |
| CC(C)C1NC(C(=O)O)C(C)(C)S1 (stereo not given) | 0.35% (inactive) |
| CCCc1c(Cl)nc(Cl)nc1Cl | 5.2% (inactive) |
| O=C1C(N=Nc2ccccc2)Sc2nc3ccccc3n21 (stereo not given) | 4.5% (inactive) |
| CCOC(=O)CC(=O)CC | -6.45% (inactive) |
| CCOC(=O)c1c2ccc(/C=C/c3ccccn3)ccc-2c(C(=O)OCC)c1N | 0.9% (inactive) |
| CC(=O)NCC1(c2ccccc2)CCN(Cc2ccccc2)CC1 | -17% (inactive) |
| O=C(Nc1ccccc1Cl)c1ccccc1O | -5% (inactive) |
| BrCCCCCCCCCBr | -16.6% (inactive) |
| COc1ccc(Nc2nc(NNC(=O)Cc3ccccc3)nc(NNC(=O)c3ccncc3)n2)cc1 | 27.2% (inactive) |
| CCN(CC)Cc1cc(C)c(O)c(N=Nc2cc(OC)c(N=Nc3ccc([N+](=O)[O-])cc3)cc2OC)c1C | 4.7% (inactive) |
| CCNC(=S)NC1CCCCC1 | -13.1% (inactive) |
| CC(=O)CC(=O)NCc1ccc2c(c1)OCO2 | -15.1% (inactive) |

| SMILES | growth inhibition |
| --- | --- |
| COC(=O)C1CCC(=O)NCCCCC(NC(=O)C(CC(=O)OCc2ccccc2)NC(=O)OCc2ccccc2)C(=O)N1 (stereo not drawn) (Cbz-Asp(OBn)-Lys-Glu-OMe; lactam 2-3; configuration not given here) | 28.4% (inactive) |
| O=C(O)C(c1ccccc1)C(F)(F)F (stereo not given) | -2.1% (inactive) |
| COc1cc(/C=C/C(=O)N[C@@H]2C(=O)N3[C@@H]2SC(C)(C)[C@@H]3C(=O)O)cc(OC)c1OC | -7% (inactive) |
| CC1=NN(c2nc(N)nc(CSc3cc(Cl)c(C)cc3S(N)(=O)=O)n2)C(C)(C)C1 | -18.1% (inactive) |
| O=C(Oc1ccc(Cl)cc1)c1ccccc1 | -7.75% (inactive) |
| COC(=O)C1=CCOc2c1c(C(=O)OC)nn2C | -11.2% (inactive) |
| C/C=C/C(=O)NN | -2.9% (inactive) |
| C=C(NC(C)=O)C(=O)O | 10.9% (inactive) |
| O=C1c2ccccc2C(=O)c2c1nnn2-c1ccccc1 | 17.2% (inactive) |
| CC1=C(c2ccccc2)CON(c2ccccc2)C1 | 14.8% (inactive) |
| CC(C)(C)N=Cc1ccccc1[O-].CC(C)(C)N=Cc1ccccc1[O-].[Co+2] | 3.6% (inactive) |
| Cc1c(C)c(O)c(C)c(C)c1O | 6.85% (inactive) |
| NC(N)=NS(=O)(=O)c1ccc(NC(=O)c2cccc3c(N)c4ccccc4nc23)cc1 | -9% (inactive) |
| O=C(NO)/C(CC(=O)c1ccc(O)cc1)=N\O | -3.7% (inactive) |
| C/C(=N\N(C)/C=N/S(C)(=O)=O)c1ccccc1 | -2.9% (inactive) |
| O=C(O)C#Cc1ccccc1 | -23.2% (inactive) |
| O=C(NCc1ccccc1)NCc1ccccc1 | -18.4% (inactive) |
| CN1CCCCC1CCN1CCCCC1 (stereo not given) | -17.9% (inactive) |
| O=c1cnc(=O)[nH][nH]1 | 5.7% (inactive) |
| COc1ccc(-n2nnnc2C2(Nc3ccccc3)CCN(Cc3ccccc3)CC2)cc1 | -2.15% (inactive) |
